# Rows were chosen to be rich in hits. Some 2.8% of all compounds tested hit in one or more screens of this group.
# PGE2 EP2 inh – human EP2 receptor antagonists, primary screen, TR-FRET cAMP, C6 glioma cells; C6 glioma cells expressing human EP2; cells stimulated with saturating PGE2; actives 0.52% (n = 260,000); AID 1422, 2008; Prostaglandin E2 receptor EP2 subtype (Homo sapiens), P43116; inhibition, % at 25 µM;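 active = percent inhibition above 40 after rounding to a whole number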;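 note: rat C6 glioma host cells with rolipram phosphodiesterase inhibitor present; the protocol text gives 20 µM as final concentration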
# NCF1 inh – p47phox/p22phox peptide binding inhibitors, primary screen, biochemical, uHTS, NADPH oxidase regulatory subunit; actives 0.53% (n = 220,000); inhibition, % at 24.7 µM; AID 1274, 2008; Neutrophil cytosol factor 1 (Homo sapiens), P14598; fluorescence polarization, 2 h;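 active = inhibition above about 30%, limit read from the data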;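 note: 0% = p47phox with labelled peptide and 100% = labelled peptide alone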
# Target sequence (P14598 whole entry, looked up): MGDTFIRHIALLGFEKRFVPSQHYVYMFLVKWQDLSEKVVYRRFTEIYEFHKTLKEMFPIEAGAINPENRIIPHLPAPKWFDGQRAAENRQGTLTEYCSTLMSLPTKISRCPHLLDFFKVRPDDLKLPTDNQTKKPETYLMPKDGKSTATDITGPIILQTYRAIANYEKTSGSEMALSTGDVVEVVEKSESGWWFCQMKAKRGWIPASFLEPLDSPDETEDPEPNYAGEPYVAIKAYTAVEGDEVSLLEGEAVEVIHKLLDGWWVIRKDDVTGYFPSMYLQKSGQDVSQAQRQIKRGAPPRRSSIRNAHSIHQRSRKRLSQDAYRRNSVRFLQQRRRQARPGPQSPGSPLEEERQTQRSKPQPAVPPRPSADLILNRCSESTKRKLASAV
# HSV replic up – enhancers of HSV replication in host cells, fold increase, host cell viability | maximum fold increase | HSV replication augmentation in cells | actives 0.005% (n = 220,000); in the data active = maximum fold increase above about 1.5; tested in PC3 cells
# Wee1 degr inh – Wee1 degradation inhibitors, primary screen, cell-based, HeLa, Wee1K328M-luciferase, luminescence; HeLa Luc-Wee1K328M stability; 100% = proteasome inhibitor MG132 effect; reporter increase, % at 5 µM; AID 1321, 2008; actives 1.2% (n = 220,000);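 active = activation above the mean of all tested compounds plus 3 SD, set per screening run, cut at about 8.8% in these data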;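 note: cells exposed to compound for 20 h before luminescence read; 0% = DMSO alone and 100% = MG132 at 30 µM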
# EP2 modulator – EP2 receptor modulators, cAMP readout, primary screen, cell-based, HTRF cAMP, PGE2 stimulation; actives 0.83% (n = 260,000); induction, % at 25 µM; AID 940, 2007; EP2-expressing cells, cAMP HTRF FRET, PGE2 co-stimulation;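 active = compounds whose cAMP rise, as percent of the full-agonist control response, exceeds 60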;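 note: rat C6 glioma line stably carrying human EP2 under a CMV promoter; the protocol text gives 20 µM as final concentration; 100% = response of wells given 1 µM PGE2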
# Furin inhibitor – human furin inhibitors, primary screen, biochemical, fluorescence intensity. P09958. purified furin, fluorogenic substrate cleavage. inhibition, % at 20 µM or 30 µM. actives 0.061% (n = 220,000); in the data active = inhibition above about 25%
# * = called active by the depositor; i = inactive; nt = no result shown; ! = not active in a repeat.
SMILES,PGE2 EP2 inh,NCF1 inh,HSV replic up,Wee1 degr inh,EP2 modulator,Furin inhibitor
Cc1cncn1CCc1nc2c3ccccc3nc(SCC(=O)Nc3cccc(Cl)c3)n2n1,8,50*,i,-1,-37,-5
Cc1ccc(C(=O)NC(c2n[nH]c(=S)n2C)C(C)C)cc1 (centres undefined),12,nt,nt,nt,-11,nt
COc1ccc(OC)c(C2C(C(C)=O)=C(O)C(=O)N2CC#N)c1 (centres undefined),8,nt,nt,nt,11,nt
O=C(c1ccccc1)c1cnc(-c2ccc(Cl)cc2)s1,1,-6,i,-1,-1,-22
Cc1ccccc1OC1C(=O)N(C2CCCC2)C1c1ccc2c(c1)OCO2 (centres undefined),9,nt,nt,nt,61*,nt
CN1CCN(CC(=O)N2c3ccccc3C(C)(c3ccccc3)CC2(C)C)CC1 (centres undefined),9,-4,i,4,19,-12
Cc1cccc(S(=O)(=O)Nc2cccc3c2C(=O)c2ccccc2-3)c1,11,-12,4.1*,-1,-35,-6
O=C(c1ccco1)N1CCN(c2c(-c3ccccc3)c3cc(Cl)ccc3[nH]c2=O)CC1,9,-2,i,0,47,-21
O=C(NNc1cccc(Cl)c1)c1cccnc1Cl,1,-11,i,9.4*,13,-24
CC1=CC(=C2C(=O)c3ccccc3C2=O)C=C(C)O1,nt,69*,nt,-1,-105,-8
O=C1Nc2ccccc2/C1=N/N=C/c1ccc(-c2ccc([N+](=O)[O-])cc2)o1,9,51*,i,-1,-15,-26
O=C(Nc1ccc(C(=O)Oc2ccccc2)c(O)c1)c1ccccc1,1,-8,nt,-2,-31,-37
O=C(NC1CCCCC1)C(c1ccc(F)cc1)N(CCc1ccccc1)C(=O)CN1C(=O)c2ccccc2S1(=O)=O (centres undefined),13,31*,i,-1,11,-15
Oc1ccc(/C=N/Nc2nccnc2Cl)c(O)c1,8,-14,i,10*,-41,-13
Cn1c(=O)oc2cc(S(=O)(=O)Nc3ccccc3)ccc21,8,6,i,-4,-8,-24
CCOC(=O)CC(=O)CSc1nc2c(C)c(C)ccc2cc1C,8,-9,i,5,66*!,-8
O=C(CSc1nnc(NCc2ccccc2)s1)NC1CCS(=O)(=O)C1 (centres undefined),5,-6,i,-2,3,-25
COc1ccc(C(=O)Nc2ccc(NC(=O)c3cccs3)cc2)cc1Cl,7,-12,i,-4,6,-10
N#Cc1c(NC(=O)c2ccccc2)sc2c1CCC2,16,-28,i,11*,-8,-1
Cc1cc2ccccc2nc1SCC(=O)c1ccccc1,9,nt,nt,nt,81*,nt
COc1cc(-c2nnc(-c3ccccc3)o2)cc(OC)c1OC,12,32*,i,2,-28,-18
COc1ccc(C(O)CN2CCC(O)(c3ccc(OC)cc3)CC2)cc1 (centres undefined),9,nt,nt,nt,-36,nt
COc1ccc(C2(O)CCN(C(=O)Cc3ccc(OC)c(OC)c3)CC2)cc1,6,nt,nt,nt,-22,nt
O=C(Cn1nnc(-c2ccccc2Cl)n1)N/N=C/c1ccc2c(c1)OCO2,3,12,i,12*,-62,-8
O=[N+]([O-])c1ccc2c(c1)oc1ccccc12,3,-3,i,0,6,4
SMILES,PGE2 EP2 inh,NCF1 inh,HSV replic up,Wee1 degr inh,EP2 modulator,Furin inhibitor
COc1ccccc1OC1OC2COC(c3ccco3)OC2C(O)C1NC(C)=O (centres undefined),10,17,i,9.1*,-6,-6
NS(=O)(=O)c1cccc(NC(=O)COC(=O)c2cc(Cl)ccc2[N+](=O)[O-])c1,4,-3,i,1,-27,-13
O=C(Nc1ccc(-c2cn3ccccc3n2)cc1)c1cccs1,4,3,i,5,-69,-2
Cc1cccc(Cl)c1NC[C@H](O)CN1CCN(C)CC1,47*,nt,nt,nt,13,nt
Nn1c(SCc2nc3ccccn3c2Br)nnc1-c1cccnc1,8,57*,i,0,-2,-22
CCCC(c1nnnn1C(C)(C)CC)N(Cc1ccc(F)cc1)Cc1cc2cccc(C)c2[nH]c1=O (centres undefined),10,nt,nt,nt,48,nt
FC(F)(F)c1cc(NC(=S)N2c3ccccc3-n3cccc3[C@H]2c2cccnc2)cc(C(F)(F)F)c1,44*,nt,nt,nt,-16,nt
COc1ccc(N2CCN(C(=O)Cn3ncc4cccn4c3=O)CC2)cc1,9,nt,nt,nt,-25,nt
Cc1cc(C)c2nc3c(c([C@H](O)[C@@H]4CCCCN4)c2c1)CC/C3=C\c1ccc(Cl)cc1,50*,nt,nt,nt,13,nt
Cc1cccc(NC(=O)CSc2nc3ccccc3c3nc(CCc4c(C)n[nH]c4C)nn23)c1,7,0,i,-1,-1,-20
CCOC(=O)c1c(/N=C/C2=C(O)CCCC2=O)sc(C)c1C,5,-8,i,3,4,28*
CCOC(=O)COc1cccc2c(=O)n(CC(=O)NCc3ccc4c(c3)OCO4)ccc12,10,1,i,9.6*,-10,-5
CC(=O)NC(CSc1cc(C)nc2ccc(Br)cc12)C(=O)O (centres undefined),12,-3,i,0,64*,-2
COc1ccc2c(c1)C(=O)CC(O)(C(F)F)O2 (centres undefined),10,-11,i,9.8*,11,-18
CCN(CC)CCCOC(=O)C(c1ccccc1)c1ccccc1,12,-5,i,0,-30,-11
CCOc1cccc2cc(-c3nnc(NCc4ccc5c(c4)OCO5)s3)c(=O)oc12,5,67*,i,1,-7,-15
CC1CC(C)CN(C(=O)/C(=C\c2ccccc2)c2ccccc2)C1 (centres undefined),2,2,i,-2,63*,-2
CC(=O)NC1C(Oc2cccc(C)c2)OC2COC(c3ccco3)OC2C1O (centres undefined),7,-4,i,-3,-18,-8
CCc1cc(CNC(=O)CC2C(=O)NCCN2Cc2c(F)cccc2Cl)on1 (centres undefined),5,91*,i,-2,15,-25
OCCCc1nc2ccccc2n1Cc1ccc(Cl)cc1Cl,15,nt,nt,nt,10,nt
COc1ccc(-n2cc(-c3ccccc3)c3c(NCCCN4CCOCC4)ncnc32)cc1,8,-6,i,8.9*,-12,-10
COc1ccc(OC)c(NC(=O)CN2CCC(NC(=O)C3CCCCC3)CC2)c1,11,nt,nt,nt,6,nt
CCCOc1ccc(-c2nnn(CC(=O)Nc3ccccc3OC)n2)cc1,10,nt,nt,nt,-64,nt
Cc1ccc(CNC(=O)CC2C(=O)Nc3c2c(=O)n(C)c(=O)n3Cc2ccccc2)cc1 (centres undefined),5,-9,i,1,6,-32

# Compound activity deposited in PubChem BioAssay by several laboratories.
